# Screening results as filed in PubChem BioAssay.
# In the library only some 3.6% were active in any assay of this set; here they are far more common.
# NRP1-CendR mod: NRP-1/CendR interaction modulation | O14786 | FAM-RPARPAR peptide binding to NRP-1, fluorescence polarization | inhibition, % at 25 µM | 360,000 tested, 0.85% active | AID 602438;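 active means inhibition or corrected inhibition above about 18%, plus a signal ratio from 0.5 to 1.5, limit read from the data, passing the limit was not always enough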
# Target sequence (O14786 whole entry, looked up): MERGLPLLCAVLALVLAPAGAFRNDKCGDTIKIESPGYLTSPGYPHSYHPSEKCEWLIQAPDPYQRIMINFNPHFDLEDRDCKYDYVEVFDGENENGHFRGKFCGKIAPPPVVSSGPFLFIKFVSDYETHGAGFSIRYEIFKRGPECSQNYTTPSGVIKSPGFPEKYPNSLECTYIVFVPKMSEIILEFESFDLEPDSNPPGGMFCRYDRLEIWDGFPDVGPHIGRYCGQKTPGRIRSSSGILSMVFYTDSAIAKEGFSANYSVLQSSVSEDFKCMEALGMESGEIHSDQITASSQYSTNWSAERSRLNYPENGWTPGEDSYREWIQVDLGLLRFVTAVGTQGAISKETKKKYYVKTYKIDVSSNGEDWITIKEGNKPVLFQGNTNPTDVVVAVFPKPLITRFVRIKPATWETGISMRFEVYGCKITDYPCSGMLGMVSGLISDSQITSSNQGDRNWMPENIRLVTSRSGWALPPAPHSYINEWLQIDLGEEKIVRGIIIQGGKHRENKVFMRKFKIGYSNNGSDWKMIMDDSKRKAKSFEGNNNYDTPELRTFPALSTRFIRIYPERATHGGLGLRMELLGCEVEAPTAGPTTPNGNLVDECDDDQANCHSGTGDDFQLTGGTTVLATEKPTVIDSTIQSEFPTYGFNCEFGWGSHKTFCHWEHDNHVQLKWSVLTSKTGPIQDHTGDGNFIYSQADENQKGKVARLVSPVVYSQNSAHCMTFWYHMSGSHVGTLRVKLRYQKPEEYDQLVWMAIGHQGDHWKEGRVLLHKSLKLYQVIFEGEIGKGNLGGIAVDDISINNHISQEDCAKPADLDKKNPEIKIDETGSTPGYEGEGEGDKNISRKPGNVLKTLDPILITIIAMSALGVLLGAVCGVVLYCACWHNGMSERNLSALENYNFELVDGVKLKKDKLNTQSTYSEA
# FAS-TE inh: blocks the thioesterase domain of human fatty acid synthase; 360,000 tested, 0.67% active; recombinant FAS-TE, OMFH fluorogenic substrate, fluorescence endpoint; AID 602261; P49327; inhibition, % at 15 µM;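 active means compounds whose normalised, plate-corrected inhibition of enzyme fluorescence in the single-dose primary screen is 50% or more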
# Myeloid diff MLP: myeloid differentiation induction; calls only at 10 µM; ER-HoxA9 myeloid progenitors, lysozyme-GFP differentiation, flow cytometry; 360,000 tested, 1% active;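 active means normalized GFP-positive differentiation at or above the plate's own cutoff, the solvent-only control mean plus 3 SD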;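 further: cells exposed to compound for four days before flow analysis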
# NadD block: inhibitors of Staphylococcus aureus NadD; purified NadD enzyme, colorimetric absorbance read-out; inhibition, % at 20 µM; 360,000 tested, 0.78% active; AID 602399; in the data active means inhibition above about 26%
# CRFBP-R2 block: blocks CRF-induced signaling of the CRF-BP/CRF-R2 complex | HEK293 CRF-R2/CRF-BP, CRF-induced calcium fluorescence | inhibition, % at 11.8 µM | 350,000 tested, 0.59% active;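 active means inhibition of the ligand-induced calcium signal above about 50% at the single tested concentration, limit read from the data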
# Hits are given with their value; i = inactive; ? = inconclusive; nt = no result shown; + = active, no number; ! = repeats disagree.
SMILES,NRP1-CendR mod,FAS-TE inh,Myeloid diff MLP,NadD block,CRFBP-R2 block
Cc1ccc(/C=c2\sc3nc(-c4ccco4)nn3c2=O)o1,i,i,i,i,i
C[n+]1cccc2c(Br)ccc([O-])c21,26,i,i,i,i
O=Cc1ccc2noc(-c3ccc(F)cc3)c2c1,24,i,i,i,i
CC(C)C1C(C#N)=C(N)Oc2n[nH]c(-c3ccc4ccccc4c3)c21 (stereo not drawn),27.2,i,i,i,i
COc1ccc(C)cc1NC(=O)c1nnn(Cc2cccc(C(F)(F)F)c2)c1N,i,i,+,i,i
COc1ccc(-c2nn(-c3ccccc3)cc2/C=C(\C#N)S(=O)(=O)c2ccccc2)cc1OC,i,i,i,i,66
Cc1ccc(C)c(N2CCN(c3ccncc3N)CC2)c1,i,i,i,i,i
O=c1c(-n2cncn2)c[nH]n1-c1cccc(Cl)n1,18,i,i,i,i
Cc1cc(C)cc(OCCNC(=O)C(C)N2C(=O)c3ccccc3C2=O)c1 (stereo not drawn),22.1,i,i,i,i
CCC(C)NC(=O)c1ccc2nc(Cc3ccc(OC)cc3)oc2c1 (stereo not drawn),i,i,i,i,i
CSCC[C@H](NC(=O)OC(C)(C)C)C(=O)NCC1CCC(C(=O)N[C@@H](Cc2ccccc2)C(=O)O)CC1 (stereo partly drawn),i,i,+,i,i
O=C(O)/C=C/S(=O)(=O)c1ccc2ccccc2c1,i,i,i,i,i
CCCN1CCc2c(sc(NC(=S)NC(=O)c3ccccc3)c2C#N)C1,i,i,+,i,i
COc1cc(NC(=O)c2sc(C)nc2C)c(OC)cc1NC(=O)c1ccccc1,i,i,i,i,i
COc1ccc(C(=O)/C=C/Nc2ccc(S(N)(=O)=O)cc2)cc1OC,i,i,i,i,i
O=C(O)c1ccccc1C(=O)Nc1ccc(Oc2ccc3ccccc3c2)cc1,i,i,+,i,i
O=C(O)/C(=C\c1ccccc1)c1ccc2ccccc2c1,21,i,i,i,i
Cc1cccc(N(CC(=O)NCc2ccc(F)cc2)C(=O)c2csnn2)c1C,20,i,i,i,i
CC(C)(C)n1nc(-c2ccc(F)cc2)c2c(N)ncnc21,67,i,?,i,i
CCN1C(=O)[C@@H]2[C@@H](c3ccc(-c4ccc(Cl)c(Cl)c4)c(OC)c3)N3CCC[C@@]3(C(=O)OC)[C@@H]2C1=O,i,i,i,i,i
CCOCc1nnc(NC(=O)c2c(OC)cccc2OC)s1,20,i,i,i,i
Cc1cccn2c(=O)c(C=O)c(NCc3ccccc3)nc12,i,i,+,i,i
Cc1ccc2c(c1)C(=O)N1[C@H]3c4cc(C)ccc4OC[C@@H]3[C@H](c3ccccc3)[C@]1(C)C(=O)N2,i,i,+,i,i
COc1ccc(CNCc2cccc3ccccc23)cc1,i,i,i,i,i
COc1ccccc1N1CCN(C(c2ccc(Cl)cc2)c2nnnn2C(C)(C)C)CC1 (stereo not drawn),i,i,i,i,119
SMILES,NRP1-CendR mod,FAS-TE inh,Myeloid diff MLP,NadD block,CRFBP-R2 block
COc1cc(/C=C2/SC(=S)N(CC(=O)O)C2=O)ccc1OCC(=O)Nc1ccc(C)c(C)c1,i,i,i,30,nt
CCN1CCc2c(sc(NC(=O)c3ccc4ccccc4c3)c2C(N)=O)C1,i,i,?,i,nt
Cc1cnc(C(=O)NC2CCSc3ccccc32)cn1 (stereo not drawn),i,i,i,i,i
Cc1ccc(S(=O)(=O)N(C)c2ccc3c(c2)C(=O)c2ccccc2-3)cc1,i,i,i,i,nt
O=C(Nc1cc(S(=O)(=O)N2CCCCC2)ccc1N1CCCCC1)C1CC1,i,i,i,i,103.3
CN(C)c1ccc(S(=O)(=O)N2CCCCC2)cc1NC(=O)C1=COCCO1,i,i,i,i,i
Nc1c(S(=O)(=O)O)cc(NC(=O)c2ccccc2)c2c1C(=O)c1ccccc1C2=O,26.7,i,i,i,i
CC(O)(c1cccnc1)c1nc(/C=C/c2ccccc2)cs1 (stereo not drawn),25.5,i,i,i,nt
CCCCn1nc2cc(C(=O)NCc3ccc(OC(F)(F)F)cc3)ccc2c1OC,27.2,i,i,i,i
O=c1c(-c2ccc(O)cc2)coc2c(C3O[C@H](CO)[C@@H](O)[C@H](O)[C@H]3O)c(O)ccc12 (stereo partly drawn),i,i,nt,i,i
